Compound activity deposited in PubChem by National Center for Advancing Translational Sciences (NCATS).
Rows were chosen to be rich in hits. Some 5.5% of all compounds tested hit in one or more screens of this group.
Sfp inh: qHTS Assay for Inhibitors of Bacillus subtilis Sfp phosphopantetheinyl transferase (PPTase); 310,000 compounds, 3.5% hits; Potency, µM, without a hit: largest response in the series, negative = inhibition, most hits filed as inhibitors; 4'-phosphopantetheinyl transferase ffp (Bacillus subtilis), Q9F4F7; Biochemical Sfp PPTase activity, qHTS;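 further: the enzyme is Sfp with the accession as filed and its product quenches rhodamine fluorescence; potency means the concentration at half of the fitted maximal effect; 0% = enzyme reaction without inhibitor and -100% = no enzyme wells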
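With Hepes-Na pH 7.6 buffer containing 10 mM MgCl2, Sfp (15 nM) modified BHQ-2-YbbR (12.5 uM) using rhodamine-CoA (5 uM). Two reads 30 minutes apart at 525/598 nm yielded each well's rate.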
FBPA coupling cs: qHTS Assay for Inhibitors of Fructose-1,6-bisphosphate Aldolase from Giardia Lamblia: Coupling assay counterscreen | coupling enzyme system counterscreen, AmpLite Red fluorescence | activity change, negative = inhibition, % at 58.2 µM, hits read low | 290,000 compounds, 0.67% hits | AID 2472, 2010; in the data active means activity change below about -30%
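Activity here indicates interference with the coupling reaction, not aldolase inhibition. Compounds at 57.5 uM final met coupling enzymes for 10 min at RT; substrate and AmpLite Red detection followed, with a 525/598 nm fluorescence read after 20 min.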
ELG1 DNA repair: qHTS screen for small molecules that inhibit ELG1-dependent DNA repair in human embryonic kidney (HEK293T) cells expressing luciferase-tagged ELG1. HEK293T ELG1-luciferase reporter, luminescence, 16 h; DNA damage induced by 5-fluorouridine. Potency, µM (top dose mostly 46.1 µM), for the others: at the highest dose activity change, negative = inhibition, actives largely listed as inhibitors. 330,000 compounds, 2.3% hits. AID 504467, 2011; further: potency means the concentration at half of the fitted maximal effect; nearly all actives have a fitted effect of over 55% in size
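Quantitative HTS, concentration-response format. 2,000 cells/well co-treated with 5-fluorouridine and compound, 16 hr in 5% CO2 at 37 °C; ONE-Glo luminescence read after 30 min.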
Giardia kill: Small Molecules that selectively kill Giardia lamblia: qHTS; Giardia lamblia trophozoite viability; activity change, % at 7.66 µM, hits read low; 340,000 compounds, 0.15% hits; AID 540267, 2011; in the data active means activity change below about -80%; inconclusive means between about -30% and that limit;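 further: parasites exposed to compound for two days anaerobically before the ATP read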
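Each well holds 100 Giardia trophozoites and compound. After two days (48 hrs) at 37 deg C in anaerobic conditions, ATP is quantified by luminescence.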
Numbers without * were called inactive; u = inconclusive; x = no result given; ! = not confirmed by another sample. Unless noted, the call rests on the fitted dose curve; in most records, active means well fitted curve in the direction sought with a large enough effect; inconclusive means small, poorly fitted or top-dose-only effect, or another doubt; inactive means no such curve, though single readings can be large; an effect the other way counts as inactive or inconclusive. Unless noted, on the % scale 0 is the no-effect control and ±100 the full control effect.

SMILES | Sfp inh | FBPA coupling cs | ELG1 DNA repair | Giardia kill
COc1cc(/C=N/Nc2nc(C)nc3c2cnn3-c2ccccc2)ccc1O | 1% | -3 | 16µM* | -17
Cc1ccc(C)c(-c2nnc(NC(=O)c3ccc([N+](=O)[O-])o3)o2)c1 | x | x | u | -85*
N#Cc1c(NC(=O)c2nc3ncccn3n2)sc2c1CCCCC2 | -22% | 2 | u | 0
CC(=O)N(C)c1ccc(OCC(O)Cn2c(C)nc3ccccc32)cc1 (configuration not stated) | 28% | 1 | 9.2µM* | 11
C/C(=N\OC(=O)c1c(-c2ccccc2Cl)noc1C)c1ccncc1 | 5µM* | 1 | 2% | -4
COc1ccc(-c2nc(-c3ccccc3)c(-c3cc([N+](=O)[O-])ccc3C)[nH]2)cc1OC | 4% | -17 | 10µM* | -17
COc1ccc(C(=O)c2c(N)sc3c2CCN(C(=O)OC(C)(C)C)C3)cc1 | 79µM* | -7 | 23µM* | -8
O=C(Nc1cccc(S(=O)(=O)C(F)F)c1)c1ccc(Cl)c(S(=O)(=O)N2CCOCC2)c1 | 20% | -2 | 7.3µM* | 5
Cc1ccc(NC(=O)CCNC(=O)c2ccc([N+](=O)[O-])cc2)cc1S(=O)(=O)N(C)C | -1% | 1 | 13µM* | 1
CC(C)NC(=O)N1CCC2(CC1)CCN(S(=O)(=O)c1ccccc1)CC2 | 19% | 4 | x | x
CC(=O)N1CCN(c2ncnc3sc(-c4ccccc4)cc23)CC1 | 12% | 0 | -4% | 2
C=CCn1c(=O)/c(=C/c2cc(OC)c(OC)c(OC)c2)s/c1=C(/C#N)c1nc2ccccc2n1C | 0% | 1 | 4.1µM* | 36
Cc1ccc(-c2noc(C3CCN(S(=O)(=O)c4ccc5c(c4)OCCO5)CC3)n2)o1 | 8% | 0 | 23µM* | 4
Cc1ccc(S(=O)(=O)N(C)CC(=O)NNC(=O)CCNS(=O)(=O)c2cccc(C)c2)cc1 | x | x | 17% | -7
CC1(c2ccc3c(c2)OCCO3)NC(=O)N(CC(=O)Nc2ccccc2F)C1=O (configuration not stated) | x | x | 13% | 1
COc1ccc(N2CC(C)Cn3c2nc2c3c(=O)n(Cc3ccc(F)cc3)c(=O)n2C)c(OC)c1 (configuration not stated) | u | -3 | 16µM* | 3
CN1/C(=C/C(=O)CSc2ccccc2C(=O)O)C(C)(C)c2ccccc21 | 89µM* | 18 | -4% | 8
CCn1c(C)nc2cc(C(=O)N/N=C(\C)c3ccc(OC)cc3O)ccc21 | 30% | 1 | 7.3µM* | -21
CCCCN(C(=O)c1ccc(N2CCCC2=O)cc1)c1c(N)n(Cc2ccccc2)c(=O)[nH]c1=O | x | x | 18% | -13
O=[N+]([O-])c1ccc(N2N=C(c3ccco3)CC2c2ccccc2)cc1 (configuration not stated) | 50µM* | -6 | -3% | 3
CC(C)Nc1ccccc1 | x | x | 8% | 2
CCOC(=O)c1c(C)n(-c2ccc(C)cc2)c2c(C(C(C)=O)C(=O)O)c(Br)c(O)c(O)c12 (configuration not stated) | 0.89µM* | -34* | -16% | 3
O=C(Nc1nnc(-c2ccncc2)o1)c1ccc(Br)s1 | -6% | -1 | 8.2µM* | 4
CCOC(=O)NC1CCc2cc(OC)c(OC)c(OC)c2-c2ccc(OC)c(=O)cc21 (configuration not stated) | x | x | x | -4
COCCN(C(=S)Nc1c(C)cccc1C)C(C)c1cccnc1 (configuration not stated) | -6% | 1 | -4% | 15
SMILES | Sfp inh | FBPA coupling cs | ELG1 DNA repair | Giardia kill
CCCCn1nnnc1SCC(=O)NC1CCCCC1 | 15% | 5 | 5% | -4
Cc1ccccc1N=C1NC(=O)/C(=C/c2cccnc2)S1 | 3% | 0 | 21µM* | u
Cc1ccc(-c2cc(C3C4C=CCCC4(C)C(=O)N3Cc3ccccc3)ccc2F)cc1 (configuration not stated) | -23% | -3 | x | -23
CC(=O)c1c(O)cc(=O)oc1-c1ccc(C)cc1 | x | x | x | -24
COc1ccc(OC)c(NC(=O)Cc2c(C(=O)O)n(C)c3ccccc23)c1 | -2% | 13 | 0% | 5
C=CCNc1nc(Nc2ccc(-c3nc4ccccc4o3)cc2)nc(N2CCOCC2)n1 | -4% | 6 | 15µM* | 38
O=C(NNC(=O)c1ccccc1C(F)(F)F)c1csc(N2CCOCC2)n1 | 6% | x | 2% | 18
CCC(CC)c1nnc(NC(=O)C2CC(=O)N(CCc3ccc(F)cc3)C2)s1 (configuration not stated) | 11µM* | 1 | 2% | 12
